According to PubChem BioAssay (Tox21):
Results filed as inconclusive are left out. Entries that show only a call come without a potency. Calls of active or inactive are those of the source. The call rests on the fitted dose curve.

Assay: qHTS assay for small molecule agonists of the p53 signaling pathway - cell viability (AID 651633);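 further: p53RE-bla HCT reporter cells with a stable beta-lactamase p53 reporter; nearly all actives have a fitted effect of over 30% in size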
Conditions: p53RE-bla HCT-116 viability, ATP luminescence, 16 h; series mostly up to 83.3 µM
From the text: National Center for Advancing Translational Sciences [NCATS]
NIH Chemical Genomics Center [NCGC]
U.S. Environmental Protection Agency [EPA]
National Institutes of Environmental Health Sciences [NIEHS]
National Toxicology Program [NTP]
U.S. Food and Drug Administration [FDA]
p53, a tumor suppressor protein, is activated following cellular insult, including DNA damage and other cellular stresses. The activation of p53 regulates cell fate by inducing DNA repair, cell cycle arrest, apoptosis, or cellular senescence. The activation of p53, therefore, is a good indicator of DNA damage and other cellular stresses. […] The activation of the reporter gene under culture conditions can be detected by fluorescence intensity. This cell line was used to screen the Tox21 compound library in a 1536-well plate format and to identify agonists that activate the p53 signaling pathway.
Tox21 Assay Protocol Summary:
The p53RE-bla cells were dispensed at 4,000 cells/5 ul/well in 1536-well black wall/clear bottom plates using a Multidrop dispenser. After the assay plates were incubated at a 37 C/5% CO2 incubator for 5 hours, 23 nL of compounds dissolved in DMSO, positive controls or DMSO only was transferred to the assay plate by a pin tool. The plates were incubated at 37 C for 16 hours. After 1 uL of LiveBLAzerTM B/G FRET substrate was added using a Flying Reagent Dispenser, the plates were incubated at room temperature for 2 hours, and fluorescence intensity was measured by an Envision plate reader.
For cell viability readout that measures cytotoxicity, 4 ul/well of CellTiter-Glo reagent was added into the assay plates using a Flying Reagent Dispenser. After 30 min incubation at room temperature, the luminescence intensity in the plates was measured using a ViewLux plate reader.

| SMILES | Potency |
| --- | --- |
| CC(C)CC#N | inactive |
| CC1(C)C(=O)NC(=O)NC1=O | inactive |
| C=CC1CC=CCC1 (stereo not given) | inactive |
| COC(=O)C1=CCCN(C)C1 | inactive |
| C[C@]1(O)CC[C@H]2[C@@H]3CCC4=CC(=O)CC[C@]4(C)[C@@]3(F)[C@@H](O)C[C@@]21C | inactive |
| C[C@@H]1CN(C2CCC(C#N)(c3ccc(F)cc3)CC2)CC[C@]1(C(=O)O)c1ccccc1 (stereo not given in full) | inactive |
| CCN(CC)CCOC(=O)C(C)(c1ccccc1)c1ccccc1 | inactive |
| C=C(C)CN(CC)c1c([N+](=O)[O-])cc(C(F)(F)F)cc1[N+](=O)[O-] | inactive |
| C[C@H]1CCC[C@H](O)CCCCCc2cc(O)cc(O)c2C(=O)O1 | inactive |
| Cc1cccc(C#N)c1 | inactive |
| CN1CCN(C(=O)O[C@H]2c3nccnc3C(=O)N2c2ccc(Cl)cn2)CC1 | inactive |
| Nc1ccccc1Cl | inactive |
| CC1=C(C(=O)Nc2ccccc2)S(=O)(=O)CCO1 | inactive |
| C=C(C)[C@@H]1CC=C(C=O)CC1 | inactive |
| CCOP(=S)(OCC)Oc1nc(Cl)n(C(C)C)n1 | inactive |
| CCCSC(=O)N(CCC)CCC | inactive |
| CCN(CC)c1nc(C)cc(OP(=S)(OC)OC)n1 | inactive |
| CN/C(=N\[N+](=O)[O-])NCC1CCOC1 (stereo not given) | inactive |
| C[N+](C)=CCl | inactive |
| CC1=NNC(=O)N(/N=C/c2cccnc2)C1 | inactive |

| SMILES | Potency |
| --- | --- |
| NC(=S)C(N)=S | inactive |
| O=C(Oc1ccc(Br)cc1)N1CCN2CCC1CC2 | inactive |
| CCOC(=O)N(C)C(=O)CSP(=S)(OCC)OCC | inactive |
| O=C(CCN1CC1)OCC(CO)(COC(=O)CCN1CC1)COC(=O)CCN1CC1 | inactive |
| ClC(Br)Br | inactive |
| ClC(Cl)(Cl)C(Cl)(Cl)Cl | inactive |
| CCC1(c2ccccc2)C(=O)NC(=O)NC1=O | inactive |
| CCC/C(=N\OCC)C1=C(O)CC(CC(C)SCC)CC1=O (stereo not given) | inactive |
| CCNc1nc(NC(C)C)nc(OC)n1 | inactive |
| CCN(CC)C(=O)[C@@H]1C=C2c3cccc4[nH]cc(c34)C[C@H]2N(C)C1 | inactive |
| Fc1ccc(C2(Cn3cncn3)OC2c2ccccc2Cl)cc1 (stereo not given) | inactive |
| CCc1cc2c(s1)-n1c(C)nnc1CN=C2c1ccccc1Cl | inactive |
| O=[N+]([O-])c1cc(Cl)c(Cl)c(Cl)c1 | inactive |
| NC(=O)O | inactive |
| COc1cccc(C(=O)NN(C(=O)c2cc(C)cc(C)c2)C(C)(C)C)c1C | inactive |
| O=C(O)C(Br)CBr (stereo not given) | inactive |
| Cc1coc2c1CCC(C)C2 (stereo not given) | inactive |
| CCCCc1c(C)nc(NCC)[nH]c1=O | inactive |
| O=C(Nc1ccccc1)N(Cc1ccc(Cl)cc1)C1CCCC1 | inactive |
| CCC(Cl)[N+](=O)[O-] (stereo not given) | inactive |
